Drawing on PubChem BioAssay (NCATS), this text covers cell viability, % of control (lower = more cytotoxic) for 40 molecules.

The experiment can be described thus: High-throughput drug toxicity screening in the BPDCN cell line Gen2.2 (AID 1224824). Particulars: Gen2.2 BPDCN cells; at 45.8 µM (top of the series) unless noted. The text has this: Blastic plasmacytoid dendritic cell neoplasm (BPDCN) is a rare, aggressive and largely incurable hematologic malignancy originating from plasmacytoid dendritic cells (pDCs). Although an initial response to chemotherapy is common, BPDCN prognosis is extremely poor and most patients relapse with drug-resistant disease leading to a median overall survival of ~1 year after diagnosis. To explore novel potential therapeutic strategies in BPDCN, we performed a high-throughput drug toxicity screening in BPDCN cell liens, using of a library of 1,912 small molecules, enriched for compounds that are either approved or in early stages of development for cancer therapy.
A total of 500 exponentially growing Gen2.2 cells were seeded per well in 5 uL of media (RPMI + Glutamine, without phenol red plus10% FBS and 1X Pen/Strep) into 1536-well solid white high base tissue culture treated Greiner One Bio Plates (789173-F), using a multidrop combi dispenser and a small sterile cassette. Compounds and controls totaling 23nL per well (negative control DMSO and positive control 9.2 uM Bortezomib-final) were immediately added to the plates using a 1536 head pin tool from Kalypsys. The plates were then covered with stainless steel gasket lids from Kalypsys and incubated for 48 hours at 37C under 95% relative humidity with 5% CO2. After 48 hours, the plates were removed and allowed to reach room temperature before 3 uL of Cell Titer Glo reagent (Promega) were added using an Aurora Flying Reagent Dispenser Bioraptor. The plates were then spun at 1000 rpms to remove bubbles and incubated for 15 minutes at room temperature before reading on a ViewLux using a luminescent filter with a 10 second exposure. The relative luciferase units were used to calculated percent activity using DMSO as 100% and Bortezomib as 0%.
Consider `COc1cc2c(Oc3ccc(-c4cnc(Nc5ccc(F)cc5)n(C)c4=O)cc3F)ccnc2cc1OCCCN1CCOCC1`, for which the cell viability, % of control (lower = more cytotoxic) was 5.93%.

On to `CC(C)(O)c1cc2nc(-c3cnc(N)nc3)nc(N3CCOCC3)c2s1`, for which the cell viability, % of control (lower = more cytotoxic) turned out to be 33.5%.

In the case of `CC(C)c1nn(-c2c(Cl)cccc2Cl)c2nc(Cc3ccc(OCCO)cc3)[nH]c(=O)c12`, the cell viability, % of control (lower = more cytotoxic) worked out at 3.64%. As to `CNC(=O)c1cc(Oc2ccc(NC(=O)Nc3cc(C(C)(C)C)nn3-c3ccc4ncccc4c3)c(F)c2)ccn1`, the cell viability, % of control (lower = more cytotoxic) is 5.59%. On to `COc1cc(=C2C=c3ccccc3=N2)[nH]c1=Cc1[nH]c(C)cc1C`, for which the cell viability, % of control (lower = more cytotoxic) worked out at 17.7%. On to `Nc1nc(NCCNc2ncc(-n3ccnc3)c(-c3ccc(Cl)cc3Cl)n2)ccc1[N+](=O)[O-]`, for which the cell viability, % of control (lower = more cytotoxic) came out at 9.17%. Turning to `Cn1c(CNc2ccc(C(=N)N)cc2)nc2cc(C(=O)N(CCC(=O)O)c3ccccn3)ccc21`, the cell viability, % of control (lower = more cytotoxic) came out at 125% [at 23.2 µM]. With `Nc1ncnc2c1c(-c1cccc(OCc3ccccc3)c1)cn2C1CC(CN2CCCC2)C1` (stereo not given), the cell viability, % of control (lower = more cytotoxic) turned out to be 5.16%. As to `COc1cc(C(C)C)c2c(c1)S(=O)(=O)N(COc1cc(=O)n3cccc(OCCN4CCCCC4)c3n1)C2=O`, the cell viability, % of control (lower = more cytotoxic) was 3.67%. As to `c1cc(-c2cnn3cc(-c4ccc(OCCN5CCCCC5)cc4)cnc23)ccn1`, the cell viability, % of control (lower = more cytotoxic) turned out to be 2.64%. With `C[C@@H](Oc1cc(-c2cnn(C3CCNCC3)c2)cnc1N)c1c(Cl)ccc(F)c1Cl` the figure was 13.2%. `Cc1cc(C(=O)N2CCN(c3cccc(Cl)c3)CC2)n(-c2ccccc2)n1`: the cell viability, % of control (lower = more cytotoxic) worked out at 88.4%. The same measure for `CCN(CC)CCNC(=O)c1ccc2nc(-c3ccccc3)c(-c3ccc(CN4CCC(n5c(=O)[nH]c6ccccc65)CC4)cc3)nc2c1`: 1.68%; for `O=C(O)Cn1nnc(-c2cc(N3CCC(Oc4cc(F)ccc4Br)CC3)no2)n1`: 231%; for `CN1CC[C@@H](c2c(O)cc(O)c3c(=O)cc(-c4ccccc4Cl)oc23)[C@@H](O)C1`: 7.16%. With `COc1cc(C)c(Sc2cnc(NC(=O)c3ccc(CNC(C)C(C)C)cc3)s2)cc1C(=O)N1CCN(C(C)=O)CC1` (stereo not given) the figure was 140%. In the case of `COc1cccc(Nc2c(C(N)=O)cnc3c(C)cc(S(=O)(=O)c4cccc(C(=O)N(C)C)c4)cc23)c1`, the cell viability, % of control (lower = more cytotoxic) came to 216% [at 23.2 µM]. On to `O=C(C=Cc1cccc(S(=O)(=O)Nc2ccccc2)c1)NO`, for which the cell viability, % of control (lower = more cytotoxic) turned out to be 8.69% [at 92.2 µM].

As to `N#CCNC(=O)c1ccc(-c2ccnc(Nc3ccc(N4CCOCC4)cc3)n2)cc1`, the cell viability, % of control (lower = more cytotoxic) was 55.1%. Take `CC(C)c1ccccc1Cc1cc(C(=O)Nc2ccc(S(=O)(=O)c3ccccc3C(C)(C)C)cc2)c(O)c(O)c1O`: the cell viability, % of control (lower = more cytotoxic) was 20.8%. With `CCCCCN(CCC12CC3CC(CC(C3)C1)C2)C(=O)NCCCc1ccncc1` the figure was 111%; with `Cc1cc(Nc2cc(CN3CCOCC3)c3nc(C)c(Cc4ccc(Cl)cc4F)n3n2)n[nH]1`, 4.25%; with `CC(C)c1cc(-c2n[nH]c(=O)n2-c2ccc3c(ccn3C)c2)c(O)cc1O`, 4.99%. As to `CN1CCN(c2ccc3nc(-c4c(N)c5c(F)cccc5[nH]c4=O)[nH]c3c2)CC1`, the cell viability, % of control (lower = more cytotoxic) was 9.8%.

Regarding `CNC(=O)c1nn(C)c2c1C(C)(C)Cc1cnc(Nc3ccc(N4CCN(C)CC4)cc3)nc1-2`, the cell viability, % of control (lower = more cytotoxic) turned out to be 3.63%. `CCC1=C[C@@H]2CN(C1)Cc1c([nH]c3ccccc13)[C@@](C(=O)OC)(c1cc3c(cc1OC)N(C)[C@@H]1[C@@](O)(C(=O)OC)[C@H](OC(C)=O)[C@]4(CC)C=CCN5CC[C@]31[C@@H]54)C2`: the cell viability, % of control (lower = more cytotoxic) was determined as 28.9%.

For `COc1cc(-c2nn(C3CCC(N4CCN(C(C)=O)CC4)CC3)c3ncnc(N)c23)ccc1NC(=O)c1cc2ccccc2n1C` (stereo not given), the cell viability, % of control (lower = more cytotoxic) turned out to be 34.5%. Consider `CC[C@@]1(O)C(=O)OCc2c1cc1n(c2=O)Cc2cc3cc(O)ccc3nc2-1`, for which the cell viability, % of control (lower = more cytotoxic) came to 4.43%. In the case of `Cc1ccc2nc(NC(=O)CSc3nc4c(c(=O)n3-c3ccccc3)SCC4)sc2c1`, the cell viability, % of control (lower = more cytotoxic) was found to be 120%. As to `Cc1cc(Nc2cc(N3CCN(C)CC3)nc(Sc3ccc(NC(=O)C4CC4)cc3)n2)n[nH]1`, the cell viability, % of control (lower = more cytotoxic) was 36.4%.

For `Nc1nccc(Oc2ccc(NC(=O)c3c[nH]cc(-c4ccc(F)cc4)c3=O)cc2F)c1Cl`, the cell viability, % of control (lower = more cytotoxic) was 7.66%. On to `C[C@@H](Oc1cc(-n2cnc3ccc(CN4CCN(C)CC4)cc32)sc1C(N)=O)c1ccccc1C(F)(F)F`, for which the cell viability, % of control (lower = more cytotoxic) amounted to 3.33%. Turning to `CCN(CC)CCCCNc1ncc2cc(-c3cc(OC)cc(OC)c3)c(NC(=O)NC(C)(C)C)nc2n1`, the cell viability, % of control (lower = more cytotoxic) was determined as 4.8%. Take `Nc1ccccc1NC(=O)c1ccc(CNC(=O)OCc2cccnc2)cc1`: the cell viability, % of control (lower = more cytotoxic) amounted to 2.59%. The same measure for `CN(C)CCCN=c1c2ccccc2n(C)c2[nH]c(=O)n(C)c(=O)c12`: 2.75%. `OCc1ccc(-c2ccc(-c3ccc(CO)s3)o2)s1`: the cell viability, % of control (lower = more cytotoxic) stood at 1.11%. For `COc1cc2c(NC3CCN(C(C)C)CC3)nc(C3CCCCC3)nc2cc1OCCCN1CCCC1`, the cell viability, % of control (lower = more cytotoxic) was 9.63%. The same measure for `COc1ccc(-n2nc(C(N)=O)c3c2C(=O)N(c2ccc(N4CCCCC4=O)cc2)CC3)cc1`: 150%; for `CC(C)(O)CCc1ccc(OCc2cc(-c3cccc(OC(F)F)c3)c3ncccc3c2)cc1`: 132%. Turning to `CN1CCN(c2cc(C(=O)Nc3ccc4c(c3)-c3c(c(C(N)=O)nn3-c3ccc(F)cc3)CC4)c(Cl)cn2)CC1`, the cell viability, % of control (lower = more cytotoxic) was 5.17%.
